# Assay results taken from PubChem BioAssay AID651640 (Broad Institute, 2012).
# Where “and” joins values, the source holds several entries; their conditions need not be identical. Equal entries are not always repeated. The whole screen tested about 350,000 compounds, of which about 6,000 (1.7%) were called active. Roughly 5% stayed inconclusive and do not appear here. Rule as the data show it: active = CPE inhibition above about 20% (passing the limit was not always enough); inconclusive = no clear call, values can overlap the other calls; tested in BHK-21 cells. The entries come from a sample that favours actives as a whole.
# Test: protection of cells from dengue 2 killing – plate reader, single concentration, primary screen (AID 651640);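 also: 0% = median of neutral control wells and 100% = median of positive control wells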
# Details: DENV2-infected cells, cytopathic effect rescue, at 9.99 µM, hits give high values
row,Compound,CPE inhibition
1,CCO[C@H]1OC(C(=O)O)=C[C@@H](C2CCCCC2)[C@@H]1CCCO,45.4% (active)
2,C[C@@H]1CN([C@H](C)CO)C(=O)Cc2cc(NC(=O)Cc3ccccc3)ccc2O[C@H]1CN(C)S(=O)(=O)c1cccs1,1.69% (inactive)
3,CCCNC(=O)N1[C@H](C#N)[C@@H](c2ccccc2C2=CCCCC2)[C@@H]1CO,-2.61% (inactive)
4,CCS(=O)(=O)N1CC2(CN(C(=O)c3ccc(F)cc3)[C@H](CO)c3c2c2ccc(OC)cc2n3C)C1,21.9% (active)
5,CCOC(=O)[C@H]1[C@H]2COc3ccccc3[C@@H]2N2C(=O)CN(Cc3ccccc3)C(=O)[C@@]12C,95% (active)
6,CC=Cc1ccc2n(c1=O)C[C@H]1[C@H](CO)[C@@H](C(=O)N3CCCCC3)N(Cc3ccccn3)[C@@H]21 (mixture of isomers),14.3% (inactive)
7,Cc1ccc(C(=O)Oc2ccc(C(=S)N3CCOCC3)cc2)cc1,12.3% (inactive)
8,C[C@H]1CN([C@@H](C)CO)C(=O)c2cccc(NC(=O)C3CCCCC3)c2O[C@H]1CN(C)Cc1ccc(C(F)(F)F)cc1,12.9% (inactive)
9,CC(C)NC(=O)N(C)C[C@H]1Oc2ncc(-c3cccc(C#N)c3)cc2C(=O)N([C@@H](C)CO)C[C@H]1C,1.79% (inactive)
10,CCCNC(=O)C1(C)CCCN(Cc2cccc(C(F)(F)F)c2)C1 (configuration not stated),10.8% (inactive)
11,C[C@@H]1CN([C@H](C)CO)C(=O)c2cccc(NC(=O)NC3CCCCC3)c2O[C@H]1CN(C)Cc1ccc(C(F)(F)F)cc1,0.691% (inactive)
12,O=C(COc1ccc2c3c(c(=O)oc2c1)CCC3)NC1CCCCC1,2.16% (inactive)
13,Cc1cccc(C)c1NC(=O)CNC(=O)c1ccc(N2CCOCC2)c([N+](=O)[O-])c1,-8.12% (inactive)
14,COc1ccc(-c2ccc(C3[C@@H]4CN(S(=O)(=O)c5cn(C)cn5)C[C@H]3N4)cc2)cc1 (some centres not stated),1.06% (inactive)
15,C[C@H]1CN([C@@H](C)CO)C(=O)c2cccc(NC(=O)Nc3ccccc3)c2O[C@@H]1CN(C)S(=O)(=O)c1ccc(F)cc1,13.7% (inactive)
16,CC(=O)c1ccc(S(=O)(=O)NCC2CCN(C(=O)C(=O)c3cccs3)CC2)cc1,-2.02% (inactive)
17,C=CCn1c(-c2ccccc2OCC)n[nH]c1=S,-1.21% (inactive)
18,COc1ccc2c3c(n(C)c2c1)[C@H](CO)N(C(=O)C1CCCC1)CC31CCN(C(=O)c2ccncc2)CC1,4.15% (inactive)
19,COc1ccccc1CCNC(=O)CN1C(=O)NC2(CCCC2)C1=O,-7.14% (inactive)
20,C[C@H](NC(=O)C[C@@H]1C[C@@H]2c3cc(NS(=O)(=O)c4ccc(F)cc4)ccc3O[C@@H]2[C@@H](CO)O1)c1ccccc1,2.95% (inactive)
21,CC1(C(=O)NCc2ccco2)Cc2c(-c3ccc4c(c3)OCO4)ccnc2O1 (configuration not stated),7.65% (inactive)
22,O=C(C[C@@H]1C=C[C@@H](NC(=O)Nc2cccc(F)c2)[C@H](CO)O1)NCC1CCCCC1,8.16% (inactive)
23,C[C@H](NC(=O)C[C@H]1CC[C@H]2[C@@H](COC[C@H](O)CN2C(=O)Nc2cc(Cl)cc(Cl)c2)O1)c1ccccc1,-1.1% (inactive)

row,Compound,CPE inhibition
1,N#Cc1c(-c2ccccc2)nc(SCc2cccc(C(F)(F)F)c2)[nH]c1=O,-3.77% (inactive)
2,C[C@@H]1CN([C@@H](C)CO)C(=O)c2cccc(NS(=O)(=O)c3cccs3)c2O[C@@H]1CN(C)CC1CC1,30.5% (active)
3,Cc1noc(C)c1S(=O)(=O)Nc1ccc2c(c1)CC(=O)N([C@@H](C)CO)C[C@H](C)[C@H](CN(C)C(=O)Nc1ccccc1)O2,-4.97% (inactive)
4,O=C(CN1CCOCC1)N1CCCCN2[C@@H](CO)[C@H](c3ccc(-c4ccccc4)cc3)[C@@H]2C1,-4.15% (inactive)
5,O=C(Nc1ccccc1)N[C@@H]1CC[C@H](CCn2cc(-c3ccccc3F)nn2)O[C@@H]1CO,10.9% (inactive)
6,O=C(C[C@@H]1CC[C@H]2[C@@H](COC[C@@H](O)CN2C(=O)c2ccc3c(c2)OCO3)O1)NC1CCCC1,-3.32% (inactive)
7,O=C(NC[C@H]1[C@@H](c2ccccc2)[C@H](CO)N1CC1CC1)c1cccnc1,-7.73% (inactive)
8,CO[C@@H]1CN(C)C(=O)c2cc(NS(=O)(=O)c3cn(C)cn3)ccc2OC[C@@H](C)NC[C@H]1C,-0.807% (inactive)
9,COc1ccc(NC(=O)N(C)C[C@@H]2OCCCC[C@@H](C)Oc3ccc(NC(=O)NC4CCCCC4)cc3C(=O)N([C@H](C)CO)C[C@@H]2C)cc1,1.54% (inactive) and 2.7% (inactive)
10,CCCNC(=O)N1CCC2(CC1)CN(Cc1ccccc1)[C@H](CO)c1[nH]c3cc(OC)ccc3c12,8.24% (inactive)
11,CN1c2ccc(-c3cccc(C#N)c3)cc2[C@@H]2[C@@H](CCN2C(=O)NC2CCCCC2)[C@@H]1CO,-19.7% (inactive)
12,Cc1noc(C)c1S(=O)(=O)N(C)C[C@@H]1OCCCC[C@H](C)Oc2ccc(NC(=O)Nc3ccc4c(c3)OCO4)cc2C(=O)N([C@H](C)CO)C[C@@H]1C,-3.84% (inactive)
13,C[C@H]1CN([C@@H](C)CO)C(=O)c2cc(C3=CCCC3)cnc2O[C@@H]1CN(C)C(=O)c1ccccc1,-6.29% (inactive)
14,C[C@@H]1CN([C@H](C)CO)C(=O)c2cc(NC(=O)NC3CCCCC3)ccc2O[C@H]1CN(C)S(C)(=O)=O,2.68% (inactive)
15,N#Cc1cccc(-c2ccc([C@H]3[C@@H](CO)N4CCCCN(C(=O)Nc5ccccc5)C[C@H]34)cc2)c1,-9.56% (inactive)
16,CCCC(=O)N1CCC2(CC1)CN(C(=O)C1CCCCC1)[C@@H](CO)c1[nH]c3cc(OC)ccc3c12,0.105% (inactive)
17,O=C(Cc1cccnc1)N1CC(=O)N2[C@@H](CO)[C@@H](c3ccc(C#CC4CCCCC4)cc3)[C@@H]2C1,6.08% (inactive)
18,O=C(C[C@H]1CC[C@@H](NC(=O)CC2CC2)[C@@H](CO)O1)NCc1ccccc1,3.95% (inactive)
19,C[C@@H]1CN([C@@H](C)CO)C(=O)c2cc(NC(=O)CCN3CCOCC3)ccc2O[C@H]1CN(C)C(=O)NC1CCCCC1,-3.33% (inactive)
20,CO[C@@H]1CN(C)C(=O)c2ccc(NC(=O)NC(C)C)cc2OC[C@@H](C)N(C(=O)NC(C)C)C[C@H]1C,9.11% (inactive)
21,CCCc1cc(=O)oc2cc(OCC(=O)Nc3ccc(CN4CCOCC4)cc3)c(Cl)cc12,2.98% (inactive)
22,COc1ccc(NC(=O)N(C)C[C@H]2Oc3c(NC(=O)Nc4cccc5ccccc45)cccc3C(=O)N([C@@H](C)CO)C[C@H]2C)cc1,18.2% (inactive)
23,COc1ccc(SSc2ccc(OC)cc2C(=O)O)c(C(=O)O)c1,2.7% (inactive)

row,Compound,CPE inhibition
1,Cc1cccc(S(=O)(=O)N2CC[C@@H]3[C@H]2c2cc(C#Cc4ccc(F)cc4)ccc2N[C@@H]3CO)c1,65.6% (active)
2,O=C(Cc1ccccn1)N1CC(=O)N2[C@H](C1)[C@@H](c1ccc(-c3ccccc3)cc1)[C@@H]2CO,4.12% (inactive)
3,CCNC(=O)C[C@@H]1CC[C@H]2[C@@H](COc3ccc(NC(=O)NC(C)C)cc3C(=O)N2C)O1,-7.53% (inactive)
4,COCC(=O)N(C)C[C@@H]1Oc2ncc(-c3ccccc3OC)cc2C(=O)N([C@@H](C)CO)C[C@@H]1C,0.798% (inactive)
5,COc1ccc(CNC(=O)C2CCCC2)cc1,-2.88% (inactive)
6,C/C=C/c1ccc([C@@H]2[C@@H](CN(C)C(C)=O)N(C(=O)C3CC3)[C@H]2CO)cc1,41.4% (active)
7,CC(=O)N(C)C[C@@H]1Oc2ncc(C#CCc3ccccc3)cc2C(=O)N([C@H](C)CO)C[C@H]1C,13.5% (inactive)
8,C[C@H]1CN([C@@H](C)CO)C(=O)c2cc(C#CCN(C)C)cnc2O[C@H]1CN(C)C(=O)Cc1ccccc1,-2.97% (inactive)
9,C[C@H]1CCCCO[C@@H](CN(C)Cc2ccc3c(c2)OCO3)[C@@H](C)CN([C@@H](C)CO)C(=O)c2cc(NC(=O)c3ccccc3)ccc2O1,-5.55% (inactive)
10,CCC(=O)N(C)C[C@@H]1Oc2ncc(-c3ccccc3OC)cc2C(=O)N([C@@H](C)CO)C[C@@H]1C,-0.292% (inactive)
11,Cc1ccc([C@@H]2CC=C(C(=O)O)[C@H](c3cccc(Cl)c3)N2S(=O)(=O)c2ccc(C)cc2)cc1,42.3% (active)
12,CN(C)C(=O)c1cccc(-c2ccc(C3[C@H]4CNC[C@@H]3N4C(=O)Nc3ccccc3F)cc2)c1 (some centres not stated),23.3% (active)
13,O=C(C[C@@H]1CC[C@H]2[C@@H](COC[C@@H](O)CN2C(=O)c2ccc3c(c2)OCO3)O1)NC1Cc2ccccc2C1,35.1% (active)
14,Cc1noc(C)c1S(=O)(=O)N(C)C[C@@H]1OCCCC[C@H](C)Oc2ccc(NC(=O)NC(C)C)cc2C(=O)N([C@H](C)CO)C[C@@H]1C,51.8% (active)
15,CCOC(=O)c1cccc(NC(=O)CN2C(=O)C3CC=CCC3C2=O)c1 (configuration not stated),76% (active)
16,C[C@H]1CN([C@@H](C)CO)C(=O)c2cccc(NC(=O)C3CCOCC3)c2O[C@@H]1CN(C)C,39.5% (active)
17,COc1ccc2c3c(n(C)c2c1)[C@@H](CO)N(CC1CC1)CC31CCN(C(=O)c2cccc(F)c2)CC1,-5.77% (inactive)
18,COc1ccc(C2(C)NC(=O)N(CC(=O)c3ccc4c(c3)OCO4)C2=O)cc1 (configuration not stated),53.4% (active)
19,C[C@H](CO)N1C[C@H](C)[C@@H](CN(C)Cc2ccc(Oc3ccccc3)cc2)Oc2cc(-c3ccncc3)ccc2S1(=O)=O,-22.7% (inactive)
20,CCC(=O)N1CC2(C1)CN(Cc1ccccc1Cl)[C@@H](CO)c1[nH]c3cc(OC)ccc3c12,1.97% (inactive)
21,COc1cccc(S(=O)(=O)Nc2ccc3c(c2)C(=O)N(C)C[C@@H](OC)[C@@H](C)CN[C@@H](C)CO3)c1,2.43% (inactive)
